Screening results deposited in PubChem by Broad Institute.
The sample as a whole holds a higher share of hits than the screen did.
IDE exosite inh: insulin-degrading enzyme (human) exo-site inhibition; 17,000 tested, 6.3% active; P14735; z-score at 20 µM; purified IDE, FL-6b probe fluorescence polarization; hits give low values;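 active means z-score of -3 or lower, meaning strong loss of probe binding signal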;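 further: His-tagged human IDE residues 42-1019 made in E. coli with 30 nM FL-6b probe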
Target sequence (P14735 42-1019 limits assumed): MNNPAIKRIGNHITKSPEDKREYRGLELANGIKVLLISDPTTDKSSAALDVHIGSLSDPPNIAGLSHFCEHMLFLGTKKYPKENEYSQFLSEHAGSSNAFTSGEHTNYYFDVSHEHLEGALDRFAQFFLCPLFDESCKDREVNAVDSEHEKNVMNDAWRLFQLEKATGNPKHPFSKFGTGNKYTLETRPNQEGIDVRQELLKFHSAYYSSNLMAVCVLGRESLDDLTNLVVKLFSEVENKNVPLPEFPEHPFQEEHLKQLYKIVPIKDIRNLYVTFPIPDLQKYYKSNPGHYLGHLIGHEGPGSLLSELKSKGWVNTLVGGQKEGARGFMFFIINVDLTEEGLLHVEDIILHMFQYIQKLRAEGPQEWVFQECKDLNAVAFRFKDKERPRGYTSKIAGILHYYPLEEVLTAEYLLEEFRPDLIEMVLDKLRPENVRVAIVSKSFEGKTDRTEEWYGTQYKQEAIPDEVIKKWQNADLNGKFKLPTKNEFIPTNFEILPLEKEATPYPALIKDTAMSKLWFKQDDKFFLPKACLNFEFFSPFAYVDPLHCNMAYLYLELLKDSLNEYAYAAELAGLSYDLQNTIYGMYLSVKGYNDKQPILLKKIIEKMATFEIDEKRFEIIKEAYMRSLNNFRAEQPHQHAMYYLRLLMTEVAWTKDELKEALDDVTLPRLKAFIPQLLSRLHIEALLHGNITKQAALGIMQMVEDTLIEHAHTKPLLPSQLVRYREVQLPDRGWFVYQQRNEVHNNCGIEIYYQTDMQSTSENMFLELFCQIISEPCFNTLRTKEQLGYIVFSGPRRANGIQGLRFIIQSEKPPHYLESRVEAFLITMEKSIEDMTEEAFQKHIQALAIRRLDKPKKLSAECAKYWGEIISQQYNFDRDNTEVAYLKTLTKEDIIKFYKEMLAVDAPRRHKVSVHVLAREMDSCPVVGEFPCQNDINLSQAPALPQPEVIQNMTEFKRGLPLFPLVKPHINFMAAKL
Of the large screens only hits and unclear results are named; the others gave an inactive call.

Cc1cccc(-c2ccc([C@H]3[C@@H](CO)N4C(=O)CN(C(=O)c5ccccc5)C[C@@H]34)cc2)c1	none
O=C(Cc1ccccc1)N1CC(=O)N2[C@H](C1)[C@@H](c1ccc(Br)cc1)[C@@H]2CO	IDE exosite inh -5.1
O=C(NC1CCCC1)N1CCCCN2[C@H](CO)[C@H](c3ccc(-c4ccccc4)cc3)[C@H]2C1	IDE exosite inh -5
O=C1N[C@@H](c2ccccc2)COCc2cn(nn2)CC[C@H]1Cc1cccc(Cl)c1	none
O=C(c1cnccn1)N1CC(=O)N2[C@@H](CO)[C@H](c3ccc(-c4ccccc4)cc3)[C@@H]2C1	IDE exosite inh -3.8
CS(=O)(=O)N1CC(=O)N2[C@H](C1)[C@@H](c1ccc(Br)cc1)[C@@H]2CO	none
O=C(NC1CCCCC1)N1CC(=O)N2[C@H](C1)[C@H](c1ccc(-c3ccncc3)cc1)[C@@H]2CO	none
O=C(C[C@@H]1CC[C@H]2NC[C@@H](O)COC[C@@H]2O1)NCc1ccc2c(c1)OCO2	none
O=C(C1CCOCC1)N1CC(=O)N2[C@H](CO)[C@@H](c3ccc(C#CC4CC4)cc3)[C@H]2C1	none
O=C(NC1CCCCC1)N1CC(=O)N2[C@H](C1)[C@@H](c1ccc(-c3cccc(F)c3)cc1)[C@@H]2CO	IDE exosite inh -7.9
Cc1cccc(-c2ccc([C@H]3[C@@H](CO)N4C(=O)CN(C(=O)c5cnccn5)C[C@@H]34)cc2)c1	IDE exosite inh -9.3
Cn1cnc(S(=O)(=O)N2CCCCN3[C@H](CO)[C@H](c4ccc(-c5ccccc5)cc4)[C@H]3C2)c1	none
O=C(C1CCOCC1)N1C[C@@H]2[C@H](c3ccccc31)[C@@H](CO)N2C(=O)Nc1ccccc1F	none
CN1c2ccc(-c3ccc(F)cc3)cc2[C@H]2[C@H](CCN2C(=O)Cc2cccnc2)[C@@H]1CO	none
CC(C)CC#Cc1ccc([C@H]2[C@@H](CO)N3C(=O)CN(C(=O)NC4CCCCC4)C[C@@H]23)cc1	none
Cc1ccccc1-c1ccc([C@@H]2[C@H](CO)N3CCCCN(CC4CC4)C[C@@H]23)cc1	IDE exosite inh -9.6
O=C(C1CCOCC1)N1CC(=O)N2[C@H](CO)[C@@H](c3ccc(C#Cc4cccc(F)c4)cc3)[C@@H]2C1	IDE exosite inh -10
COc1ccc(NC(=O)N2C[C@@H]3[C@H](c4ccccc42)[C@@H](CO)N3Cc2ccccn2)cc1	none
COc1ccc(-c2ccccc2[C@@H]2[C@H](C#N)N(C(=O)c3cccnc3)[C@H]2CO)cc1	none
COc1ccc2c3c(n(C)c2c1)[C@H](CO)N(C(=O)Nc1ccc(F)cc1)CC31CCN(C(=O)Nc2ccc(F)cc2F)CC1	none
COCC#Cc1ccc([C@H]2[C@@H](CO)N3C(=O)CN(C(=O)Nc4cc(F)ccc4F)C[C@H]23)cc1	none
C[C@@H]1CN([C@H](C)CO)C(=O)CCCn2cc(nn2)CO[C@@H]1CN(C)C(=O)NC1CCCCC1	none
CCCC#Cc1ccc([C@@H]2[C@@H](CO)N3CCCCN(C(=O)NC4CCCC4)C[C@H]23)cc1	IDE exosite inh -4.9
O=C(c1cnccn1)N1CC(=O)N2[C@@H](CO)[C@H](c3ccc(C#CCC4CCCC4)cc3)[C@@H]2C1	none
O=C(NC1CCCC1)N1CCCCN2[C@H](CO)[C@@H](c3ccc(-c4cncnc4)cc3)[C@@H]2C1	none
N#C[C@H]1[C@H](c2ccc(-c3cccnc3)cc2)[C@@H](CO)N1C(=O)C1CCOCC1	none
C[C@H]1COCc2cnnn2CC[C@H](Cc2ccccc2)C(=O)N1	none
Cc1ccc(-c2ccccc2[C@@H]2[C@H](C#N)N(C(=O)Cc3cccnc3)[C@H]2CO)cc1	none
COc1ccc(CN2CC3(CCN(C(=O)Cc4ccncc4)CC3)c3c([nH]c4cc(OC)ccc34)[C@@H]2CO)cc1	IDE exosite inh -3.1
C[C@@H]1CN([C@@H](C)CO)C(=O)c2cc(-c3ccc(C#N)cc3)cnc2O[C@H]1CN(C)Cc1cccnc1	none
C[C@@H]1CCCCO[C@@H](CN(C)Cc2ccc(C(=O)O)cc2)[C@H](C)CN([C@H](C)CO)C(=O)c2cc(N(C)C)ccc2O1	none
C[C@@H](NC(=O)C[C@@H]1C=C[C@H](NS(=O)(=O)c2cccc(F)c2)[C@H](CO)O1)c1ccccc1	none
OC[C@@H]1[C@H](c2ccc(-c3cccnc3)cc2)[C@@H]2CN(CC3CC3)CCCCN12	none
COCC(=O)N1CC(=O)N2[C@@H](CO)[C@H](c3ccc(C#CC4CCCC4)cc3)[C@@H]2C1	none
Cc1noc(C)c1NC(=O)Nc1ccc2c(c1)C(=O)N([C@@H](C)CO)C[C@@H](C)[C@H](CN(C)Cc1ccc3c(c1)OCO3)OCCCC[C@H](C)O2	none
Cc1ccccc1S(=O)(=O)N1CC(=O)N2[C@H](CO)[C@@H](c3ccc(C#CCC(C)C)cc3)[C@@H]2C1	none
CC(C)CC#Cc1ccc([C@@H]2[C@H](CO)N3C(=O)CN(C(=O)c4ccccn4)C[C@@H]23)cc1	none
CCCC#Cc1ccc([C@H]2[C@@H](CO)N3C(=O)CN(C(=O)c4ccccc4)C[C@@H]23)cc1	none
O=C1CN(Cc2ccccc2)C[C@H]2[C@@H](c3ccc(-c4ccccc4)cc3)[C@@H](CO)N12	none
O=C(C1CCC1)N1CC(=O)N2[C@H](CO)[C@H](c3ccc(C#Cc4cccc(F)c4)cc3)[C@H]2C1	IDE exosite inh -10
CCC(=O)Nc1ccc2c(c1)OC[C@@H](C)N(Cc1ccccc1)C[C@@H](C)[C@H](OC)CN(C)C2=O	none
CCCN1C[C@H](C)[C@@H](OC)CN(C)C(=O)c2cc(NC(=O)Nc3cccc(F)c3)ccc2OC[C@H]1C	none
C[C@@H]1CN([C@@H](C)CO)C(=O)c2cc(NC(=O)Nc3cccc4ccccc34)ccc2O[C@@H](C)CCCCO[C@@H]1CN(C)Cc1ccc(C(F)(F)F)cc1	none
Cc1ccccc1-c1ccc([C@H]2[C@@H](CO)N3CCCCN(C(=O)CN4CCOCC4)C[C@@H]23)cc1	none
O=C(c1ccccc1)N1CC(=O)N2[C@H](C1)[C@@H](c1ccc(C#CCC3CCCC3)cc1)[C@@H]2CO	none
O=C(C1CCOCC1)N1CC(=O)N2[C@@H](CO)[C@H](c3ccc(/C=C/c4ccccc4)cc3)[C@@H]2C1	IDE exosite inh -4.5
CCC(=O)N1CCCCN2[C@H](C1)[C@@H](c1ccc(C#Cc3ccccc3)cc1)[C@@H]2CO	none
O=C(NC1CCCCC1)N1CC(=O)N2[C@@H](CO)[C@H](c3ccc(-c4ccccc4)cc3)[C@@H]2C1	none
C[C@@H]1CN([C@@H](C)CO)C(=O)c2ccccc2-c2ccccc2CO[C@@H]1CN(C)Cc1ccc(Oc2ccccc2)cc1	none
Cc1cccc(-c2ccc([C@@H]3[C@H]4CN(C(=O)c5cccnc5)CC(=O)N4[C@H]3CO)cc2)c1	IDE exosite inh -18
C/C=C/c1ccc([C@H]2[C@@H](CN(C)C(=O)CC)N(C(=O)C3CC3)[C@H]2CO)cc1	none
O=C(c1cnccn1)N1CC(=O)N2[C@@H](CO)[C@H](c3ccc(C4=CCCCC4)cc3)[C@@H]2C1	none
C/C=C/c1ccc([C@H]2[C@@H](CNC(C)C)N(C(=O)c3ccccn3)[C@H]2CO)cc1	none
O=C(CC1CC1)N1CC[C@H]2[C@H](CO)Nc3ccc(-c4ccc(F)cc4)cc3[C@H]21	none
CN1C(=O)c2cc(NC(=O)c3cccc(F)c3)ccc2OC[C@H]2O[C@@H](CC(=O)NCc3ccccc3Cl)CC[C@H]21	none
COc1cccc(-c2ccc([C@H]3[C@@H](CO)N4C(=O)CN(C(=O)c5ccncc5)C[C@H]34)cc2)c1	IDE exosite inh -8
CC(=O)NC[C@@H]1[C@H](c2ccc(-c3cccc(F)c3)cc2)[C@@H](CO)N1C(C)=O	none
CCCNC(=O)N1CC(=O)N2[C@@H](CO)[C@H](c3ccc(C#Cc4cccc(OC)c4)cc3)[C@@H]2C1	none
O=C(c1cccc(F)c1)N1CC(=O)N2[C@H](C1)[C@H](c1ccc(-c3cccnc3)cc1)[C@@H]2CO	none
